# Results as given in PubChem BioAssay (NCATS).
# Inconclusive results are not listed. A number with no mark means an inactive call. Active and inactive are the calls of the source. The call rests on the fitted dose curve; in most records, active means well fitted inhibition curve with a large enough effect; inconclusive means small, poorly fitted or top-dose-only effect; inactive means no such curve, though single readings can be large or run the other way.
# Target: Thioredoxin reductase 1, cytoplasmic (Rattus norvegicus) (UniProt O89049)
# Test: qHTS Assay for Inhibitors of Mammalian Selenoprotein Thioredoxin Reductase 1 (TrxR1) (AID 488773); further: nearly all actives have a fitted effect of over 40% in size
# Details: purified TrxR1 enzyme activity; Potency: inhibition; series mostly up to 57.1 µM; activity change, negative = inhibition: at the top concentration
# Excerpt: The selenoprotein thioredoxin reductase (TrxR; EC 1.8.1.9) is a FAD containing homodimeric pyridine nucleotide-disulfide oxidoreductase with many cellular roles. Together with NADPH and its prime substrate thioredoxin (Trx), the enzyme forms the core of the Trx system. The mammalian Trx system exerts a wide spectrum of functions including redox regulation, antioxidant defense, regulation of transcription factors as well as support of cell growth and replication. Many of these functions involve the reduction of Trx, which may subsequently reduce a number of different substrates including ribonucleotide reductase, peroxiredoxins or NFkB. Mammalian TrxR itself also has a broad substrate specificity, reducing both protein and non-protein substrates, including low molecular weight compounds such as dehydroascorbate, lipoic acid, ubiquinone, and juglone. In addition, several drugs in clinical use for anticancer treatment are indeed known to target TrxR1.
# This BioAssay is a validation of an NADPH fluorescence-based, dual-purpose qHTS rTrxR1 assay designed to find potential inhibitors and substrates of rTrxR1. For this particular BioAssay, actives are potential inhibitors. See related BioAssay for substrate data deposition.
# Assay protocol: 2 uL of reagents (buffer in column 4 as negative control and 90 nM rTrxR1 in columns 1-3 and 5-48) were dispensed into Greiner black solid-bottom 1,536-well assay plates, followed by 1 uL of NADPH (400 uM final concentration) to each well. The plates were centrifuged at 1000 rpm for 15 seconds and subsequently incubated for 5 min at room temperature (~22 deg C) to allow for rTrxR1 reduction. Compounds (23 nL) were then transferred via Kalypsys pin tool equipped with 1536-pin array (10 nL slotted pins, V&P Scientific, San Diego, CA). In addition, a duplicate 2-fold serial dilution of the control compounds auranofin, a known gold-based TrxR1 inhibitor, and juglone (5-hydroxy-1,4-naphthoquinone), a natural TrxR1 substrate, were pin-transferred to columns 2 and 3, respectively. After incubation for 15 min at room temperature (~22 deg C), 1 uL of selenite (400 uM final concentration) were dispensed to each well. The plate was immediately transferred to a ViewLux high-throughput CCD imager (PerkinElmer), wherein kinetic measurements of NADPH fluorescence (Ex 340 nm, Em 450 nm) were acquired (8 minute kinetic read, see Table 1). Read 1 was utilized to assess the capacity of a compound to serve as an rTrxR1 substrate, i.e. a decrease in NADPH fluorescence compared to the no-compound background is an indication of a substrate behavior for that particular compound. For inhibitory activity of a compound, delta values, computed as the difference in fluorescence intensity between the first and last reads of an 8-minute time kinetic window, were used. All reagents were diluted in an assay buffer consisting of 50 mM Tris-HCl, pH 7.5, 2 mM EDTA, and 0.01% Tween-20.
# Throughout the screen, reagent bottle and all liquid lines were made light-tight to minimize reagent degradation. All screening operations were performed on a fully integrated robotic system (Kalypsys, San Diego, CA) containing one RX-130 and two RX-90 anthropomorphic robotic arms (Staubli, Duncan, SC). Library plates were screened starting from the lowest and proceeding to the highest concentration, and a 'double-pinning' step of the highest concentration was required to access higher concentrations of compounds. Vehicle-only plates, with DMSO being pin-transferred to the columns 5-48, were inserted uniformly at the beginning and the end of each library in order to monitor and record any shifts in the background, which can be affected by reagent dispensers or loss in enzyme activity over time. Screening data were corrected, normalized, and concentration-effect relationships were derived by using publicly-available curve fitting algorithms developed in-house (http://ncgc.nih.gov/pub/openhts).
# On the % scale 0 is the no-effect control and ±100 the full control effect; potency means the concentration at half of the fitted maximal effect.
# Sequence of Thioredoxin reductase 1, cytoplasmic (Rattus norvegicus) (O89049 whole entry, looked up): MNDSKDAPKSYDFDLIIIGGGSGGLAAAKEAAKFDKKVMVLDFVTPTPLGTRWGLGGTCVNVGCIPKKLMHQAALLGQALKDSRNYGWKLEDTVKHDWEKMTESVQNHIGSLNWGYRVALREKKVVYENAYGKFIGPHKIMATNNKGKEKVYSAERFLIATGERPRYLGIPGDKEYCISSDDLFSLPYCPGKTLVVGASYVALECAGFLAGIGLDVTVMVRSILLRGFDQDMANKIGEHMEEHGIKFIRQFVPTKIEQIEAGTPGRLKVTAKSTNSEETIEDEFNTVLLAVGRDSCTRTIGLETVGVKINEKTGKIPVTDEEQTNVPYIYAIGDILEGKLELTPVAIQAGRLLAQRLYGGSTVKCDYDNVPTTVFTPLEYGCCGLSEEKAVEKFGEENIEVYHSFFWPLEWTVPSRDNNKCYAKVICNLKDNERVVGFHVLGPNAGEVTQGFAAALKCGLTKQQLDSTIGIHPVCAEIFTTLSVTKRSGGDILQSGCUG
SMILES,"activity change, negative = inhibition",Potency
Brc1ccc([C@H]2CN3CCSC3=N2)cc1,3.71%,
COc1ccccc1N1CCN(CCN2C(=O)CC3(CCCC3)CC2=O)CC1,-0.3%,
COC(=O)C1=CO[C@@H](O)[C@@H]2C(CO)=CC[C@H]12,-8.18%,
O=[N+]([O-])c1ccc(-c2nc(-c3ccc(F)cc3)c(-c3ccncc3)[nH]2)cc1,-20.7%,
Nc1ncnc2n[nH]c(Nc3ccc(F)cc3)c12,-5.72%,
CN(C)c1cc2c(Nc3ccc4c(cnn4Cc4ccccc4)c3)ncnc2cn1,-0.445%,
Cn1cnc2c(NCc3ccccc3)nc(NCCO)nc21,1.1%,
O=C1NC(=O)/C(=C/c2ccc3c(c2)OC(F)(F)O3)S1,0.482%,
COc1cccc2c1[C@@H]1CN(CCCCn3c(=O)[nH]c4c(sc5ncc(-c6ccccc6)nc54)c3=O)C[C@@H]1CO2,1.36%,
CC(C)N(CCC(=O)c1ccc2ccccc2c1)Cc1ccccc1,,7.52 µM (active)
NC(N)=NCCCCN=C(N)N,-4.65%,
N[C@@H](Cn1ccc(=O)c(O)c1)C(=O)O,-9.44%,
CCN(CC)CCNC(=O)c1ccc(NS(C)(=O)=O)cc1,-2.29%,
O=C1NC(c2cccc([N+](=O)[O-])c2)=CCN1c1ccccc1O,-5.92%,
Cc1nn(-c2ccccc2)c(C)c1/C=N/N1CCN(Cc2ccccc2)CC1,4.17%,
C[N+](C)(C)CCO,1.37%,
